Data published in article PMC4552634, “A New Set of Chemical Starting Points with Plasmodium falciparum Transmission-Blocking Potential for Antimalarial Drug Discovery” (PLoS ONE, 2015).
About 3,200 (25%) of roughly 13,000 compounds showed an effect of 50% or more. This is one part of the list.

The molecules below were run on P. falciparum stage V gametocytes. Settings: 48 h, 5 µM; inhibitor.
Set-up: BacTiter-Glo ATP luminescence viability of purified stage V gametocytes in 384-well plates, per cent inhibition versus DMSO

Structure (SMILES)	% Inhibition [%]
Cc1ccc(CN2CCN(Cc3cccc(NC(=O)c4ccc5ccccc5c4)c3)CC2)cc1C [TCMDC-141887]	-29.11
O=[N+]([O-])c1cccc(-c2nc(-c3ccc(Br)cc3)[nH]c2-c2ccc(Br)cc2)c1 [TCMDC-124605]	-41.82
Cc1cccc2[nH]c(-c3ccc(-c4ccc(CN5CCN(C6CCN(C)CC6)CC5)cc4)cc3)nc12 [TCMDC-133865]	83.09
COC(=O)c1ccc(OCC(C)NCC(O)c2cccc(C(F)(F)F)c2)cc1 (stereo not shown) [TCMDC-131464]	25.27
CC(C)CNCc1cccc(-c2cccc(CN(C(=O)c3cccs3)C3CCN(Cc4ccccc4)CC3)c2)c1 [TCMDC-140565]	96.32
CN1CCC(NC(=O)c2cc(Oc3ccc4c(c3)CCN4C(=O)Nc3cccc(C(F)(F)F)c3)ccn2)CC1 [TCMDC-141751]	51.02
Cc1cc(C(=O)CN2C(=O)NC3(CCCc4ccccc43)C2=O)c(C)n1Cc1ccc(F)cc1 (stereo not shown) [TCMDC-125057]	-27.15
Cc1ccc(S(=O)(=O)N2CCN(C(=O)c3cc(-c4cccs4)[nH]n3)CC2)c(C)c1 [TCMDC-124700]	26.64
CCSc1nc2sc3c(c2c(=O)n1-c1ccccc1)CCN(C)C3 [TCMDC-123852]	14.1
Cc1ccc2nc(C)n(C3CCN(C(=O)Cc4ccc(F)c(F)c4)CC3)c2c1 [TCMDC-124793]	84.63
Cc1cccc2nc(-c3ccc(-c4cccc(CNCCCN5CCCC5=O)c4)s3)[nH]c12.O=C(O)C(F)(F)F [TCMDC-132762]	-3.129
COc1ccc2c(c1)C(C)(CCCN(C)C)C(=O)N2C (stereo not drawn) [TCMDC-138945]	13.31
Cc1cccc(CNc2nc(C)cc(N[C@@H](CC(C)C)C(=O)NCc3cccc(F)c3)n2)c1 [TCMDC-134890]	-6.286
CCN(CCCN1CCCCC1)c1cc(C)nc(Nc2ccc(F)c(C(F)(F)F)c2)n1 [TCMDC-132433]	31.89
c1ccc2cc3c(Nc4ccc(N5CCCCC5)cc4)ccnc3cc2c1 [TCMDC-123505]	-37.48
CCc1ccc(N2C(N)=NC(N)=NC2(C)C)cc1 [TCMDC-137714]	18.99
Cc1ccc(Nc2ccnc(Nc3ccc4c(c3)CS(=O)(=O)C4)n2)cc1O [TCMDC-138484]	-40.59

Structure (SMILES)	% Inhibition [%]
CC(C)CNCc1cccc(-c2ccc(CN(CCCN3CCN(C)CC3)C(=O)/C=C/c3ccccc3)cc2)c1 [TCMDC-140545]	109.3
CCN(CC)CCCSc1ccc(-c2ccc(SCCCN(CC)CC)cc2)cc1 [TCMDC-131824]	99.62
CC(C)(CN1CCCC1)CN(Cc1ccc(-c2ccc(C(F)(F)F)cc2)cc1)C(=O)Cn1c(CCc2cccc(F)c2F)nc(=O)c2ccccc21 [TCMDC-141098]	107.5
CC[C@@H]([C@@H](Cc1cc2ccccc2s1)C(=O)N[C@@H](CCCCNC(=O)OCc1ccccc1)C(=O)Nc1ccccn1)N(O)C=O [TCMDC-138086]	8.625
CN(Cc1ccc(NC(=O)CCC2CCN(C(=O)/C=C/c3ccc(Cl)c(Cl)c3)CC2)cc1)C1CCOCC1 [TCMDC-140515]	8.343
O=C(Cc1cccnc1)Nc1cccc(-c2cccc(-c3nc4ccc(C(F)(F)F)cc4[nH]3)c2)c1 [TCMDC-136815]	21.33
CC(CN1CCN(C)CC1)C(=O)Nc1cccc(-c2cccc(-c3nc4ccc(F)cc4[nH]3)c2)c1 (stereo not shown) [TCMDC-137145]	48.07
CN(Cc1cccc(C#N)c1)C1CCN(c2cc(NC(=O)c3ccc(F)cc3)ccn2)CC1 [TCMDC-134974]	-6.144
COc1ccc(C(=O)C2CC2CN2CC=C(c3c(C)[nH]c4ccccc34)CC2)cc1 (stereo not drawn) [TCMDC-136872]	7.556
CN(c1cc(NC(=O)c2ccc(F)cc2)ccn1)C1CCN(Cc2cccc(F)c2)CC1 [TCMDC-135019]	38.57
O=C(/C=C/c1ccccc1Cl)Nc1ccc(Br)c(OCCN2CCCCC2)c1 [TCMDC-140959]	-53.57
O=C(c1ccc(Cl)cc1)C1CCN(CCCOc2ccc3c(c2)CCNCC3)CC1 [TCMDC-141781]	60.35
CCNCc1ccc(-c2cc3ncnc(Nc4ccc(OCc5cccc(F)c5)c(Cl)c4)c3s2)[nH]1 [TCMDC-135542]	-36.05
Cc1[nH]cc(Br)c(=O)c1-c1ccc(Oc2ccc(OC(F)(F)F)cc2)cc1 [TCMDC-136197]	-4.559
COc1cc(Cc2cnc(N)nc2N)cc(OCCCCC#N)c1OC [TCMDC-138035]	-14.37
Cc1cc(N2CCN(CC3CCN(C)CC3)CC2)nc(Nc2ccc(Br)cc2)n1 [TCMDC-137016]	54.5
COC(=O)c1cccc(CNCc2ccc(-c3ccc(-c4nc5cc(F)ccc5[nH]4)cc3)cc2)c1.O=C(O)C(F)(F)F [TCMDC-132953]	44.17
